Compound activity from PubChem.
In the library only some 7.1% were active in any assay of this set; here they are far more common.
LASV entry inh – qHTS for Inhibitors of binding or entry into cells for Lassa Virus; Lassa virus pseudotyped entry inhibition, cell-based qHTS; Potency, µM (top dose mostly 49.2 µM), hits mostly inhibitors; 18,000 compounds, 4.1% hits; AID 720533, 2013
Marburg entry – qHTS for Inhibitors of binding or entry into cells for Marburg Virus | AID 720532, 2013 | Marburg virus pseudotype entry/binding inhibition, cell-based | Potency, µM (top dose mostly 49.2 µM), usual class: inhibitors | 18,000 compounds, 6.5% hits
Hits are given with their value; - = inactive; ? = inconclusive; . = not tested or not shown; ! = a repeat was not active; [ ] = another dose, or the depositor's remark. Calls follow the shape of the full dose curve; tested in HEK293 cells.

SMILES	LASV entry inh	Marburg entry
C[N+]1(C)C[C@@H](O)C[C@@H]1C(=O)[O-]	-	-
O=C(c1ccc(C(F)(F)F)cc1)N1CCC(=O)N([C@H](COCc2ccc(Cl)cc2)Cc2ccccc2)CC1	28.2µM	?
CCN(CC)C(=O)N[C@H]1C[C@@H]2c3cccc4[nH]cc(c34)C[C@H]2N(C)C1	-	-
Cc1cccc(CNc2nc(-c3cccc(NS(C)(=O)=O)c3)nc3ccccc23)c1	-	?
O=C(O)c1ccc(CCN2CCN(CC=Cc3ccc(Cl)cc3)CC2)cc1	-	-
CCN1C(=O)NC(c2cccc(C(F)(F)F)c2)C(C(=O)OC)=C1C (centres undefined)	-[8.59 µM]	-[8.59 µM]
C=C1CC[C@H](O)CC1=C/C=C1\CCC[C@]2(C)[C@@H]([C@H](C)CC[C@@H](O)C(C)(C)O)CC[C@@H]12	16µM	-
O=c1cc(-c2ccc(O)cc2)oc2cc(O)c([C@@H]3O[C@H](CO)[C@@H](O)[C@H](O)[C@H]3O)c(O)c12	-	-
CN(C)CCCc1cc(C(=O)Nc2ccc(-c3ccncc3)cc2)ccc1O	35µM!	6.3µM
O=C1[C@@H]2[C@H]3[C@H](O)[C@H](O)CC(=NOC[C@@H](O)COCc4ccco4)[C@@H]3CC[C@H]2C(=O)N1C1CCCCC1	-[8.59 µM]	-[8.59 µM]
COC(=O)C1=C(C)N(CC2CC2)C(=NCCc2cccnc2)NC1c1ccccc1 (centres undefined)	-[8.59 µM]	-[8.59 µM]
COc1ccc(S(=O)(=O)N(CCO)c2ccccc2CN(C)C/C=C/c2ccc(Cl)cc2)cc1	?	8.9µM
C=CCNC1=C2C[C@@H](C)C[C@H](OC)[C@H](O)[C@@H](C)/C=C(\C)[C@H](OC(N)=O)[C@@H](OC)/C=C\C=C(/C)C(=O)NC(=CC1=O)C2=O	3.5µM!	?
CCCCCCCCCCCCCCCCOCCOCCOCCOCCOCCOCCOCCOCCOCCOCCOCCOCCOCCOCCOCCOCCOCCOCCOCCOCCO	15.8µM	?
Cc1ccccc1-c1cnc(-c2ccncc2)nc1C1CCCN(Cc2ccccc2O)C1 (centres undefined)	-	?
COC1=CC(=O)C=C(OC)C1=O	10µM	7.1µM
Cc1ccc(C2(O)CCN(CCCC(=O)c3ccc(F)cc3)CC2)cc1	-	?
CC[C@@H](C)[C@H](NS(=O)(=O)c1ccc(F)cc1Br)C(=O)OC	-	-
O=C(O)c1cc(=O)c2cc(Cl)ccc2[nH]1	-	-
COC(=O)N1CCN(C(=O)Cc2ccc(Cl)c(Cl)c2)C(CN2CCCC2)C1 (centres undefined)	-	?
CN1CCN(c2ncnc3ccc(-c4ccccc4C#N)cc23)CC1	-	-
CCCCC[C@@H](O)C1C(=O)OC(C)[C@H](O)/C=C/C=C/C=C/C=C/C=C(\C)C(O)C(O)C(O)C[C@H](O)C[C@H](O)C[C@H](O)C[C@H](O)C[C@@H]1O (some centres undefined)	-	15.8µM!
CCOC(=O)[C@@H]1CSCCS(=O)(=O)N1Cc1ccc(C(F)(F)F)cc1	-	-
COc1ccc2c(c1OC)C(=O)OC2C1c2cc3c(cc2CCN1C)OCO3 (centres undefined)	-	-
CC(C)c1ccc(Cn2ccc3c4c(N)nc(NC5CC5)nc4ccc32)cc1	13µM	4µM
SMILES	LASV entry inh	Marburg entry
Cc1ccc(S(=O)(=O)N[C@@H](Cc2ccccc2)C(=O)CCl)cc1	35.5µM	?
COc1ccc(C(=O)NCc2nc(-c3ccccc3NC(=O)c3cc(C)oc3C)oc2C)cc1F	-	-
COc1cc(/C=C/C(=O)c2cccs2)cc(OC)c1OC	32µM	?
CCN1C(=O)c2ccccc2C1Nc1ccc(OCCN2CCCCC2)cc1 (centres undefined)	-	-
Fc1ccc(C(OCCN2CCN(CCCc3ccccc3)CC2)c2ccc(F)cc2)cc1	14µM!	7.9µM
COc1ccc2c(c1)C(=O)[C@H](OC(=O)NCCc1ccc(OC)c(OC)c1)[C@@H](c1ccc(OC)c(Br)c1)O2	-	-
CC(=O)O[C@H]1C[C@H](O[C@H]2[C@@H](O)C[C@H](O[C@H]3[C@@H](O)C[C@H](O[C@H]4CC[C@@]5(C)[C@H](CC[C@@H]6[C@@H]5C[C@@H](O)[C@]5(C)[C@@H](C7=CC(=O)OC7)CC[C@]65O)C4)O[C@@H]3C)O[C@@H]2C)O[C@H](C)[C@H]1O[C@@H]1O[C@H](CO)[C@@H](O)[C@H](O)[C@H]1O	0.05µM	?
COc1cc2c3cc1Oc1c(OC)c(OC)cc4c1C(Cc1cccc(c1)Oc1ccc(c(O)c1)CC3N(C)CC2)N(C)CC4 (centres undefined)	-	-
O=C1c2ccccc2CCC1CNCCc1ccc(O)cc1 (centres undefined)	-	-
O=C(O)C1=CCCN(CCOC(c2ccc(C(F)(F)F)cc2)c2ccc(C(F)(F)F)cc2)C1	-	-
Cc1ccc2c(c1)CN(CCNC(=O)c1cc3ccccc3oc1=O)CC(C)O2 (centres undefined)	-	-
COc1cc2c3cc1Oc1cc(ccc1O)CC1c4c(cc(OC)c(O)c4Oc4ccc(cc4)CC3N(C)CC2)CC[N+]1(C)C (centres undefined)	-	-
CCC(=O)O[C@](Cc1ccccc1)(c1ccccc1)[C@H](C)CN(C)C	-	28µM
C=C1[C@@H]2CCN3C(=O)N[C@@H](c4ccccc4)[C@@]1(C(=O)OCC)C23 (some centres undefined)	-[8.59 µM]	?
